# Source: PubChem (National Center for Advancing Translational Sciences (NCATS))
# Only some compounds are listed: those with a hit (about 9.4% of all), similar ones and a draw of the others.
# IMPase Li cell – membrane-permeable IMPase blocker, potentiated with lithium; CHO-M1 cells, IP1 TR-FRET (IP-One), carbachol + lithium; Potency, µM (titrated, usually from 59.4 µM), without a hit: at the highest dose activity, negative = IMPase inhibition, hits mostly inhibitors; 210,000 tested, 0.35% active; AID 1457;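 further: IP1 builds up when IMPase is blocked and the TR-FRET signal falls; potency means the concentration at half of the fitted maximal effect; plate controls were basal vehicle for no effect and high inhibitor control for full effect; nearly all actives have a fitted effect of over 50% in size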
#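 IP1 accumulation measured by competitive TR-FRET in lysed CHO-M1 cells after 30 min compound exposure at 37C, with a small lithium addition to potentiate weak responses. Hill-equation AC50 from ratio and donor-channel data.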
# ALDH1A1 inh – blocks purified human ALDH1A1 activity; P00352; Purified ALDH1A1, NADH fluorescence, propionaldehyde substrate; Potency, µM (titrated, usually from 75.3 µM), for the others: at the highest dose activity, negative = inhibition, most hits filed as inhibitors; 220,000 tested, 7.3% active; AID 1030; active means well fitted inhibition curve with a large enough effect, not every such curve was filed as active; inconclusive means small, poorly fitted or top-dose-only effect, or another doubt; inactive means no such curve, though single readings can be large or run the other way;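 further: potency means the concentration at half of the fitted maximal effect; plate controls were no enzyme wells and a reference inhibitor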
# IMPase inh – membrane-permeable compound that blocks inositol monophosphatase; CHO-M1 cells, IP1 accumulation, HTRF TR-FRET ratio; inhibition (IP1 accumulation), % at 46.1 µM; 120,000 tested, under 10 active; active means well fitted curve in the direction sought with a large enough effect in the signal ratio, not every such curve was filed as active; inconclusive means small, poorly fitted or top-dose-only effect, or a change in a side signal; inactive means no such curve, though single readings can be large or run the other way; the % refers to the signal ratio;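 further: cells stimulated with carbachol in lithium chloride buffer; plate controls were DMSO basal wells for no effect and reference inhibitor wells for full effect; higher means more IMPase inhibition seen as more IP1 and lower FRET ratio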
# Target sequence (P97697 whole entry, looked up): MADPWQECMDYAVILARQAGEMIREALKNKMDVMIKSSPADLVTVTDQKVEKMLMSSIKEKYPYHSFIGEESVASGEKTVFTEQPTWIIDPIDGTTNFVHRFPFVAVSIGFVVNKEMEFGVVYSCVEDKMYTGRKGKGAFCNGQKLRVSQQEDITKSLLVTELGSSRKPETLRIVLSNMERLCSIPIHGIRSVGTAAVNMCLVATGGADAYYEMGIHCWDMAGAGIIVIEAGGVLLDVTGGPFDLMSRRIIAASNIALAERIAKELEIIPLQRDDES
#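 Elevated IP1 in lysates lowers TR-FRET signal (665/620 ratio and 620 channel reported). Cells were CHO-M1, given carbachol (50 uM as added) plus 50mM LiCl, pH 7.4, 30 min, 37C; compounds titrated up to 46 uM; AC50 by Hill equation.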
# HPGD inh – blocks human HPGD enzyme activity | purified HPGD, NADH fluorescence kinetic, PGE2 substrate | Potency, µM, for the others: at the highest dose activity change, negative = inhibition, actives largely listed as inhibitors | 150,000 tested, 4.3% active | AID 894; active means well fitted inhibition curve with a large enough effect, not every such curve was filed as active; inconclusive means small, poorly fitted or top-dose-only effect, or another doubt; inactive means no such curve, though single readings can be large or run the other way; further: potency means the concentration at half of the fitted maximal effect; on the % scale 0 is the no-effect control and ±100 the full control effect
# Target sequence (P15428 whole entry, looked up): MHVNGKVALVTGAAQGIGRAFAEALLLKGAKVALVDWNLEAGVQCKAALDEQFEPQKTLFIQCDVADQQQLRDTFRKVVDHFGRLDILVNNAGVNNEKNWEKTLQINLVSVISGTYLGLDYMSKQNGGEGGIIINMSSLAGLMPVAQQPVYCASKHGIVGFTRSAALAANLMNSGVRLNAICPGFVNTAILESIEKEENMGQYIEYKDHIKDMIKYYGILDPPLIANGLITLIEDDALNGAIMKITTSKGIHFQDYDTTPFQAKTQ
#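 20 nM HPGD preincubated 15 min at room temperature with compound in 50 mM Tris-HCl pH 8, 0.01% Tween 20. Started with 1 mM NAD+ and 30 uM prostaglandin E2; NADH fluorescence (360/450 nm) read 5 times over 30-s intervals, last minus first.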
# HTT ATP protect – Huntington cell model cytoprotection by ATP luminescence. PC12 HTT-Q103 induced, cytoprotection, ATP luminescence, 40 h. Potency, µM (titrated, usually from 56.4 µM), for inactives: cytoprotection (ATP increase), hits mostly activators. 230,000 tested, 0.14% active; further: potency means the concentration at half of the fitted maximal effect; % of control where 0% means no effect; nearly all actives have a fitted effect of over 45% in size
#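 PC12 cells with ecdysone-inducible HTT exon 1 Q103-GFP, induced with 100 nM tebufenozide and co-treated with library compounds in a dose series (1536-well, 1500 cells/well). Cytoprotection read as ATP content by ATPlite luminescence.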
# HTT aggregate – mutant huntingtin aggregation inhibition; PC12 HttQ103-GFP aggregates, Acumen cytometry, 40 h; Potency, µM (doses to about 46.1 µM), for inactives: at the highest dose activity change, negative = inhibition, actives largely listed as inhibitors; 220,000 tested, 1.1% active; AID 1688; further: potency means the concentration at half of the fitted maximal effect; on the % scale 0 is the no-effect control and ±100 the full control effect; nearly all actives have a fitted effect of over 60% in size
#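 PC12 cells stably carrying ecdysone-inducible HTT exon 1 Q103–GFP were induced with tebufenozide (100 nM final) and treated with library compounds in titration. GFP aggregates in lysates were counted by laser scanning cytometry.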
# An asterisk follows results filed as active; ? = inconclusive; · = no result given; [ ] = another dose, or the depositor's remark. Unless noted, the call rests on the fitted dose curve; in most records, active means well fitted curve in the direction sought with a large enough effect; inconclusive means small, poorly fitted or top-dose-only effect, or another doubt; inactive means no such curve, though single readings can be large; an effect the other way counts as inactive or inconclusive.
SMILES,IMPase Li cell,ALDH1A1 inh,IMPase inh,HPGD inh,HTT ATP protect,HTT aggregate
COC(=O)c1cc(OC)c(OC)cc1NC(=O)CN1CCCCC1,5%[38.3 µM],1%,-11,-3%,0%[0.074 µM],0.63µM*
O=C(c1cccc(F)c1)N1CCC[C@@]2(CCN(Cc3ccncc3)C2)C1,5%,?,·,?,6%,·
CC1CCCCN1CCNC(=O)C1CCN(S(=O)(=O)c2cccc3cccnc23)CC1 (configuration not stated),44%[38.3 µM],-2%,-13,-9%,7%,-18%
Cc1cnc(CNc2ccnc(-c3ccccc3Cl)n2)cn1,-3%,-3%,·,-5%,1%,·
Cc1ccc(C(C)NC(=O)C2CCCO2)cc1C (configuration not stated),11%,-3%,-10,16µM*,-25%[10 µM],-11%
CCN(CC)CCCCn1c(-c2ccccc2)nc2c(NCCOC)nc(C)nc21,7%,?,·,?,25%,·
COC1=C(Nc2ccc(OC)cc2)C(=O)c2ccccc2C1=O,56%,?,·,16µM*,-15%[10 µM],13µM*
COc1ccc(OC)c(NC(=O)C2CCN(c3cc(-c4ccccc4)nc4ncnn34)CC2)c1,?,?,-1,-5%,-65%,11%
Cc1cc(C(=O)N2CCCC(C(=O)c3ccc4ccccc4c3)C2)n(C)n1 (configuration not stated),13%,?,·,·,1%[10 µM],1%[9.22 µM]
COc1ccc(NC(=O)Cn2cc(S(=O)(=O)N3CCN(c4ccccc4F)CC3)c3ccccc3c2=O)cc1Cl,·,·,3,·,·,·
CCSc1nc2sc3c(c2c(=O)n1-c1ccc(C)cc1)CCCC3,·,·,-8,·,·,·
COc1ccc(/C=C/C(=O)c2ccc(O)cc2)cc1,-3%,0%,·,·,-1%[10 µM],-10%[9.22 µM]
Fc1ccc(N2CCN(C(c3cccs3)c3nnnn3CCc3ccccc3)CC2)cc1 (configuration not stated),3%,1µM*,?,-2%,22%[10 µM],-21%
CCOCCCNC(=O)/C(C#N)=C/c1ccc(-c2ccc(S(=O)(=O)N3CCOCC3)cc2)o1,4%,?,·,?,·,1%
CN=c1scc(C)n1/N=C/c1ccc(O)c(O)c1O,80%[38.3 µM],3.2µM*,?,7.1µM*,-25%,13%
O=C(CSCc1ccccc1)NCc1ccc2c(c1)OCO2,-8%[38.3 µM],?,2,20µM*,-1%,2%[9.22 µM]
O=C(C[N+]1(CC#Cc2ccccc2)CCCCC1)c1ccccc1,25%,8.9µM*,·,·,-31%,?
CC(C)Cn1c(C(C)C)nc([N+](=O)[O-])c1Sc1ccc(Cl)cn1,4%,22µM*,?,-22%,14%[10 µM],26%
Cn1c(Cc2ccccc2)nnc1SCC(=O)c1ccc(Br)s1,5%[38.3 µM],14µM*,0,28µM*,24%[10 µM],27%
COc1ccc(/C=C2\CCCc3c2nc2ccccc2c3C(=O)O)cc1OC,·,·,·,·,4%[10 µM],-3%[9.22 µM]
CC1(C)CC23C(=O)CCC(O)C2(C)CCC13 (configuration not stated),-13%,?,·,-4%,·,·
COc1ccc(-n2c(C)cc(/C=N/Nc3nnc(C)n3N)c2C)cc1,14%,13µM*,-1,-19%,5%[10 µM],-13%
NC(Cc1c[nH]c2ccccc12)C(=O)NCC(=O)O (configuration not stated),3%,2%,-5,-3%,-14%[1.9 µM],·
CCCCN(CCCC)CCNC(=O)CSCc1ccc(C)cc1,14%,28µM*,·,·,-14%[10 µM],3%
